Measured values from PubChem BioAssay (NCI).
Compounds without any hit were thinned out: in the full panel of roughly 83,000, 20% have a hit.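 The endpoint reported here, percent growth, reads 100 for growth as untreated, 0 for no net growth and -100 for all cells dead.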 Active and inactive are the calls of the source. How the source made its calls: active means growth percent below 10; inactive means the rest.

Columns and labels:
Experiment in all cases: NCI-60 one-dose screen, 48 h (100 = growth as untreated, 0 = no growth, -100 = all killed)
Conditions in all cases: 10 µM unless noted
DU-145 prostate = system: DU-145 prostate
K-562 leukemia = system: K-562 leukemia
MALME-3M melanoma = system: MALME-3M melanoma
MDA-MB-231 breast = system: MDA-MB-231 breast
RXF 393 renal = system: RXF 393 renal
SF-268 CNS = system: SF-268 CNS
SF-295 CNS = system: SF-295 CNS
SF-539 CNS = system: SF-539 CNS
UACC-257 melanoma = system: UACC-257 melanoma
M14 melanoma = system: M14 melanoma
HCT-15 colon = system: HCT-15 colon
HT29 colon = system: HT29 colon
SNB-75 CNS = system: SNB-75 CNS
SNB-19 CNS = system: SNB-19 CNS
U251 CNS = system: U251 CNS
PC-3 prostate = system: PC-3 prostate
SK-MEL-5 melanoma = system: SK-MEL-5 melanoma
UACC-62 melanoma = system: UACC-62 melanoma
LOX IMVI melanoma = system: LOX IMVI melanoma
SK-MEL-28 melanoma = system: SK-MEL-28 melanoma

Measured: growth

Clc1ccc(-c2cc(-c3ccccc3)nc(NCCNc3ccnc4cc(Cl)ccc34)n2)cc1
inactive: DU-145 prostate 13.1% | RXF 393 renal 26% | SF-295 CNS 73.2% | SF-539 CNS 74.5% | UACC-257 melanoma 13.3% | SNB-75 CNS 75.7% | SNB-19 CNS 44.7% | PC-3 prostate 16.3% | SK-MEL-5 melanoma 30.7% | UACC-62 melanoma 69%
active: K-562 leukemia 0.266% | MALME-3M melanoma -62.7% | MDA-MB-231 breast -69.2% | SF-268 CNS 3.04% | M14 melanoma -69.7% | HCT-15 colon -72.7% | HT29 colon -16.2% | U251 CNS -85.9% | LOX IMVI melanoma -76.7% | SK-MEL-28 melanoma -62.1%

C=C(CNCCc1ccc(O)cc1)[C@@H]1CC[C@]2(CO)CC[C@]3(C)[C@H](CC[C@@H]4[C@@]5(C)CCC(=O)C(C)(C)[C@@H]5CC[C@]43C)[C@@H]12
inactive: DU-145 prostate 43.2% | RXF 393 renal 26% | SF-268 CNS 45.9% | SF-295 CNS 84.2% | SF-539 CNS 78.8% | SNB-75 CNS 91.2% | SNB-19 CNS 49% | PC-3 prostate 14.6%
active: K-562 leukemia -26.3% | MALME-3M melanoma -57.3% | MDA-MB-231 breast 1.97% | UACC-257 melanoma -12.8% | M14 melanoma -76.3% | HCT-15 colon 6.17% | HT29 colon -42.5% | U251 CNS -63.9% | SK-MEL-5 melanoma -4.88% | UACC-62 melanoma -29.5% | LOX IMVI melanoma -89.7% | SK-MEL-28 melanoma -10.8%

COc1ccc2c(c1)c(/C(O)=C1\COC(=O)C1=O)cn2Cc1ccc(F)cc1
inactive: DU-145 prostate 139% | K-562 leukemia 86.6% | MALME-3M melanoma 106% | MDA-MB-231 breast 94.1% | RXF 393 renal 104% | SF-268 CNS 103% | SF-295 CNS 93.3% | SF-539 CNS 102% | UACC-257 melanoma 95.8% | M14 melanoma 116% | HCT-15 colon 87.8% | HT29 colon 115% | SNB-75 CNS 104% | SNB-19 CNS 100% | U251 CNS 101% | PC-3 prostate 89.7% | SK-MEL-5 melanoma 97.9% | UACC-62 melanoma 88.9% | LOX IMVI melanoma 100% | SK-MEL-28 melanoma 105%

C=C(C)[C@@H]1CC[C@]2(C(N)=O)CC[C@]3(C)[C@H](CC[C@@H]4[C@@]5(C)CC[C@H](OCCC#N)C(C)(C)[C@@H]5CC[C@]43C)[C@@H]12
inactive: DU-145 prostate 94.7% | K-562 leukemia 74.3% | MALME-3M melanoma 101% | MDA-MB-231 breast 73.2% | RXF 393 renal 86.8% | SF-268 CNS 74.1% | SF-295 CNS 79.5% | SF-539 CNS 91.6% | UACC-257 melanoma 101% | M14 melanoma 90.2% | HCT-15 colon 80.9% | HT29 colon 84.7% | SNB-75 CNS 85.9% | SNB-19 CNS 81.2% | U251 CNS 87.7% | PC-3 prostate 68.8% | SK-MEL-5 melanoma 93.3% | UACC-62 melanoma 67.1% | LOX IMVI melanoma 87.1% | SK-MEL-28 melanoma 92.8%

Cc1ccc2nc(/C(C#N)=C(/CCCO)NC(Cc3ccccc3)C(=O)OCc3ccccc3)[nH]c(=O)c2c1 (stereo not given)
inactive: DU-145 prostate 98.4% | K-562 leukemia 119% | MALME-3M melanoma 126% | MDA-MB-231 breast 113% | RXF 393 renal 127% | SF-268 CNS 102% | SF-295 CNS 98.7% | SF-539 CNS 65.1% | UACC-257 melanoma 121% | M14 melanoma 98.4% | HCT-15 colon 117% | HT29 colon 130% | SNB-75 CNS 113% | SNB-19 CNS 90.4% | U251 CNS 104% | PC-3 prostate 115% | SK-MEL-5 melanoma 73.3% | UACC-62 melanoma 99.1% | LOX IMVI melanoma 98.5% | SK-MEL-28 melanoma 96.4%

COc1ccc(/C=C/c2ccc3ccccc3n2)c(OC)c1
inactive: DU-145 prostate 91.2% | K-562 leukemia 19.8% | MALME-3M melanoma 50% | MDA-MB-231 breast 58.9% | RXF 393 renal 90.7% | SF-268 CNS 98.7% | SF-295 CNS 60.2% | SF-539 CNS 83.3% | UACC-257 melanoma 84.8% | M14 melanoma 45.3% | HCT-15 colon 56% | HT29 colon 55.6% | SNB-75 CNS 78% | SNB-19 CNS 83.2% | U251 CNS 83.1% | PC-3 prostate 66.1% | SK-MEL-5 melanoma 78.3% | UACC-62 melanoma 65.8% | LOX IMVI melanoma 59.6% | SK-MEL-28 melanoma 81.7%

O=C1Nc2ccccc2C1(c1c[nH]c2ccccc12)c1c[nH]c2ccccc12
inactive: DU-145 prostate 29.6% | K-562 leukemia 42.9% | MALME-3M melanoma 81.8% | MDA-MB-231 breast 49% | SF-268 CNS 53.2% | SF-295 CNS 86.3% | SF-539 CNS 47.1% | UACC-257 melanoma 94.6% | M14 melanoma 66% | HCT-15 colon 32.2% | HT29 colon 53.3% | SNB-19 CNS 81.5% | U251 CNS 73.7% | SK-MEL-5 melanoma 89.4% | UACC-62 melanoma 70.3% | SK-MEL-28 melanoma 108%
active: RXF 393 renal -53% | SNB-75 CNS -12.9% | PC-3 prostate -9.62% | LOX IMVI melanoma 8.4%

O=C(Oc1ccc(CCl)cc1)c1ccccc1
active: DU-145 prostate -92.9% | K-562 leukemia -37.5% | MALME-3M melanoma -69.3% | MDA-MB-231 breast -82% | RXF 393 renal -90.5% | SF-268 CNS -79.3% | SF-295 CNS -92.5% | SF-539 CNS -87.6% | UACC-257 melanoma -67.4% | M14 melanoma -82.7% | HCT-15 colon -87.4% | HT29 colon -58.4% | SNB-75 CNS -98.6% | SNB-19 CNS -86.4% | U251 CNS -86.3% | PC-3 prostate -91.3% | SK-MEL-5 melanoma -99% | UACC-62 melanoma -76.9% | LOX IMVI melanoma -85.1% | SK-MEL-28 melanoma -75.6%

CCN1C(=O)N(CC)C2C1NN=c1s/c(=C3\C(=O)N(CCC(C)C)c4ccccc43)c(=O)n12 (stereo not given)
active: DU-145 prostate 7.36% | MDA-MB-231 breast 5.92% | SF-295 CNS 8.08% | SF-539 CNS -15.2% | HT29 colon 4.19% | U251 CNS 8.16% | SK-MEL-5 melanoma 8.16%
inactive: K-562 leukemia 11.6% | MALME-3M melanoma 51.3% | RXF 393 renal 33.2% | SF-268 CNS 50.8% | UACC-257 melanoma 65% | M14 melanoma 13.5% | HCT-15 colon 14.6% | SNB-75 CNS 21.6% | SNB-19 CNS 23.3% | PC-3 prostate 28.9% | UACC-62 melanoma 18.5% | LOX IMVI melanoma 19.2% | SK-MEL-28 melanoma 59.9%

Cc1c(CN)cc(-c2ccc(Cl)cc2)n1-c1ccccc1
inactive: DU-145 prostate 89.2% | K-562 leukemia 66.1% | MALME-3M melanoma 107% | MDA-MB-231 breast 87.1% | RXF 393 renal 84.6% | SF-268 CNS 86.4% | SF-295 CNS 87.7% | SF-539 CNS 93.7% | UACC-257 melanoma 91.1% | M14 melanoma 82.8% | HCT-15 colon 80.9% | HT29 colon 103% | SNB-75 CNS 78.5% | SNB-19 CNS 84.7% | U251 CNS 79.9% | PC-3 prostate 89.4% | SK-MEL-5 melanoma 82.4% | UACC-62 melanoma 57% | LOX IMVI melanoma 67% | SK-MEL-28 melanoma 114%

O=[N+]([O-])c1cc(NS(=O)(=O)c2ccccc2)ccc1NS(=O)(=O)c1ccccc1
inactive: DU-145 prostate 87.1% | K-562 leukemia 125% | MALME-3M melanoma 155% | MDA-MB-231 breast 91% | RXF 393 renal 134% | SF-268 CNS 106% | SF-295 CNS 133% | SF-539 CNS 118% | UACC-257 melanoma 95% | M14 melanoma 88.5% | HCT-15 colon 72.1% | HT29 colon 84.6% | SNB-75 CNS 125% | SNB-19 CNS 108% | U251 CNS 102% | PC-3 prostate 80.7% | SK-MEL-5 melanoma 99.4% | UACC-62 melanoma 85.7% | LOX IMVI melanoma 99% | SK-MEL-28 melanoma 111%

CN1CCN(CCOc2ccc(-c3cnc4c(-c5ccc(F)cc5)cnn4c3)cc2)CC1
inactive: DU-145 prostate 42.2% | MALME-3M melanoma 53.5% | MDA-MB-231 breast 55.1% | RXF 393 renal 48.8% | SF-268 CNS 56.9% | SF-295 CNS 81% | SF-539 CNS 49.5% | UACC-257 melanoma 28.4% | SNB-75 CNS 68% | SNB-19 CNS 82% | U251 CNS 38.2% | PC-3 prostate 47.5% | SK-MEL-5 melanoma 61.2% | UACC-62 melanoma 50.7% | SK-MEL-28 melanoma 79.4%
active: K-562 leukemia -6.74% | M14 melanoma -29.8% | HCT-15 colon -15.8% | HT29 colon 1.11% | LOX IMVI melanoma -78.5%

COC(=O)C(Cc1ccccc1)NC(=O)c1ccc(NC(=O)c2[nH]c(C)c(Cl)c2Cl)c(OC(C)C)c1 (stereo not given)
active: SF-539 CNS -17.9%
inactive: DU-145 prostate 77.6% | K-562 leukemia 42.1% | MALME-3M melanoma 71.4% | MDA-MB-231 breast 66.3% | RXF 393 renal 128% | SF-268 CNS 86.4% | SF-295 CNS 87.5% | UACC-257 melanoma 101% | M14 melanoma 51.3% | HCT-15 colon 40.5% | HT29 colon 58% | SNB-75 CNS 62.6% | SNB-19 CNS 42.8% | U251 CNS 22.3% | PC-3 prostate 11.4% | SK-MEL-5 melanoma 97.7% | UACC-62 melanoma 90.6% | LOX IMVI melanoma 34.1% | SK-MEL-28 melanoma 102%

C/C(Cc1ccc(Cl)cc1)=C(\c1ccc(OCCCN(C)C)cc1)c1ccc(OC(=O)Cc2ccccc2)cc1
inactive: DU-145 prostate 106% | K-562 leukemia 91.8% | MALME-3M melanoma 111% | MDA-MB-231 breast 108% | RXF 393 renal 109% | SF-268 CNS 97.6% | SF-295 CNS 100% | SF-539 CNS 105% | UACC-257 melanoma 103% | M14 melanoma 109% | HCT-15 colon 103% | HT29 colon 78.8% | SNB-75 CNS 92.8% | SNB-19 CNS 105% | U251 CNS 112% | PC-3 prostate 96.5% | SK-MEL-5 melanoma 102% | UACC-62 melanoma 105% | LOX IMVI melanoma 99.2% | SK-MEL-28 melanoma 103%
